The test system of assay [1] is SRY-box transcription factor 17 (SOX17) Protein Expression, Deisenroth Lab, SOX17 (gene 64321). Description: CCTE_Deisenroth_DEVTOX-GLR_legacy_Sox17: (Legacy) CCTE's DevTox GLR-Endo Assay Evaluation of SRY-box transcription factor 17 (SOX17) Protein Expression, Deisenroth Lab (AID 2284341). Conditions: actives raise or lower the signal. The procedure, abridged: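 RUES2-GLR human pluripotent cells differentiated toward endoderm for 48 h, dosed twice at 24 h intervals (1 nM–200 uM, 10 points). Imaging gives % SOX17+ cells (intensity >5x BMAD above pluripotent control median); bidirectional fit versus 0.2% DMSO.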

In assay [2] the test system is SRY-box transcription factor 2 (SOX2) Protein Expression, Deisenroth Lab, SOX2 (gene 6657). Description: CCTE_Deisenroth_DEVTOX-GLR_legacy_Sox2: (Legacy) CCTE's DevTox GLR-Endo Assay Evaluation of SRY-box transcription factor 2 (SOX2) Protein Expression, Deisenroth Lab (AID 2284346). The procedure, abridged:
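RUES2-GLR human pluripotent cells seeded 24 h, then differentiated 48 h in defined media with two chemical doses 24 h apart (10-point, 1 nM–200 uM). Fixed, nuclear-stained, imaged; % Sox2+ cells (>5x BMAD over endoderm control median), DMSO-subtracted, fitted upward.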

Active and inactive are the calls of the source. Rule for the calls: active = hit-call score of the fitted dose curve at least 0.9, where 1 is the maximum; inactive = score below 0.9.

1 compound from PubChem BioAssay (EPA / NIEHS) can be followed below.

On to `O=P1(N(CCCl)CCCl)NCCCO1` (configuration not stated), for which the result in assay [1] and in assay [2] was inactive.
